Drawing on PubChem BioAssay AID1650 (Southern Research Specialized Biocontainment Screening …, 2009), this text covers outcome for 25 compounds.

Potency and affinity values are given separately. Calls of active or inactive are those of the source. A call without a number means that no potency is given here. How the calls were made is not given here.

The nature of this test: host cell cytotoxicity of antiviral hits, dose response, cytotoxicity control for West Nile virus antiviral project, secondary assay (AID 1650). The note with it: Mammalian host cell viability, cytotoxicity counter-screen; series mostly up to 10 µM.
Consider `CCN(CC)CCCNC(=O)c1sc2nc(-c3ccc(F)cc3)cn2c1C`, for which the outcome was inactive.

Consider `O=C(CSCc1ccc(Cl)cc1)Nc1ccc2c(c1)OCCO2`, for which the result was inactive.

Turning to `OCCN(CCO)CC(O)COc1ccc(C23CC4CC(CC(C4)C2)C3)cc1` (stereo not given), the compound was classed as inactive.

For the compound `C/C(N)=C(/C#N)C(=O)COC(=O)c1cc(-c2ccc(Br)cc2)nc2ccccc12`, the outcome was inactive.

Regarding `COc1cc(-c2cc3nc(C)c(C)c(=O)n3[nH]2)cc(OC)c1OC`, the outcome was inactive.

For `O=C(CCN1C(=O)/C(=C/c2ccccc2Cl)SC1=S)NCCc1ccc(O)cc1`, the outcome was inactive.

For `CCn1cc(C(=O)NCc2ccc3c(c2)OCO3)c(=O)c2cc(F)c(N3CCN(C(=O)c4ccco4)CC3)cc21`, the outcome was inactive.

Consider `COc1ccc(-n2cc(CNCCCn3ccnc3)c(-c3cccc(F)c3)n2)cc1`, for which the outcome was inactive.

Take `C/C(=N\Nc1nnc(-c2ccccc2)c(-c2ccccc2)n1)c1cccc([N+](=O)[O-])c1`: the outcome was inactive.

As for `CCOC(=O)c1c(CN2CCN(CCO)CC2)n(-c2ccccc2)c2cc(Br)c(O)cc12`, the outcome was inactive.

For `CCN(CCCNC(=O)c1cc2c(-c3cccc(OC)c3)nn(C)c2s1)Cc1ccccc1`, the call was inactive.

As to `Cc1ccc(Cl)cc1N1CCN(CC(=O)Nc2ccc(CN3CCCCC3)cc2)CC1`, the result was inactive.

As to `COc1cc(C(CCN2CCCC(C)C2)c2c(OC)cc(OC)c3c(-c4ccccc4)cc(=O)oc23)cc(OC)c1OC` (stereo not given), the compound was called inactive.

With `CC(C)(C)n1nnnc1C(c1ccccc1)N1CCc2ccccc2C1` (stereo not given), the call was inactive.

With `CN1CCN(c2nc(Nc3cccc(C(F)(F)F)c3)nc(N3CCOCC3)n2)CC1`, the outcome was inactive.

`O=C1Nc2cc(C(=O)NCCCN3CCOCC3)ccc2S/C1=C/c1cccc(Cl)c1`: the compound was classed as inactive.

For `O=S(=O)(/C=C/c1ccccc1)Oc1ccccc1`, the outcome was inactive.

Turning to `CCN1CCN(c2cc(C)c3cc(NC(=S)N4CC(C)CC(C)C4)ccc3n2)CC1` (stereo not given), the result was inactive.

Turning to `CN1CCN(C(=O)CCN2C(=O)/C(=C/c3cccc(Br)c3)SC2=S)CC1`, the result was inactive.

Consider `O=c1[nH]c2ccc(Cl)cc2c(-c2ccccc2)c1N1CCN(CCO)CC1`, for which the call was inactive.

Take `CN(C)CCNc1ncnc2c1sc1nc(-c3ccccc3)c3c(c12)CCCC3`: the call was inactive.

On to `CC(CN1CCCC1)C(=O)NN` (stereo not given), for which the outcome was inactive.

As to `O=C(/C=C/c1cccnc1)c1ccc(O)cc1`, the result was inactive.

On to `CN(C)CCNc1oc(COc2ccc(-c3ccccc3)cc2)nc1C#N`, for which the outcome was inactive.

For `COc1ccc(S(=O)(=O)NC2CCCC2)c(Cl)c1Cl`, the result was inactive.
